# Screen size: about 1,400 compounds; about 380 (27%) were called active. The list shows a part of the results. Unmarked numbers belong to inactive results.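 How the source made its calls: active means mean inhibition above 50% across duplicate retests at 10 µM; inactive means the rest.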
# Assay: inhibition of NALP1/ASC/caspase-1 reporter signal in yeast, confirmation, NALP1 inhibitor project, S. cerevisiae, luminescence, single concentration (AID 488841);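 further: plate controls were DMSO in galactose medium for no effect and cells in plain SD medium for full effect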
# Conditions: S. cerevisiae NALP1/ASC/Caspase-1 reporter, beta-gal luminescence; at 10 µM; hits give high values
row,SMILES,inhibition
1,CCOc1ccc(N=c2oc3cc(O)ccc3cc2C(=O)NCC2CCCO2)cc1 (stereo unspecified),24.5%
2,COc1ccc2c(c1)O/C(=C\c1sccc1C)C2=O,65.4% (active)
3,COc1ccccc1NC(=O)CCN1CCN(Cc2ccccc2)CC1,44.5%
4,CN(C)CCNC=C(C(=O)Nc1ccc(Cl)cc1Cl)C(=O)Nc1ccc(Cl)cc1Cl,38.9%
5,CN(Cc1ccccc1)C(=O)c1ccc([N+](=O)[O-])o1,40.2%
6,COC(=O)c1c(S(=O)(=O)NCc2ccccc2)sc(C(=O)O)c1C,22%
7,CC1CCN(c2nc(CN3CCCCC3)nc3scc(-c4ccccc4)c23)CC1,65.5% (active)
8,COc1ccc(C(=O)/C=C/Nc2ccc([N+](=O)[O-])cc2C)c(OC)c1,4.95%
9,O=C(N/N=C/c1cc(Cl)ccc1O)c1ccc(Br)cc1,43.6%
10,C=CCNCCOCCSc1ccc(Cl)cc1,45.3%
11,OC(CSc1c(Cl)cccc1Cl)CN1CCN(c2ccccc2F)CC1 (stereo unspecified),40.9%
12,O=C(O)CCCCc1nc2ccccc2s1,14.6%
13,Cc1ccc(-c2nc3cnccn3c2Nc2c(C)cccc2C)o1,58.9% (active)
14,C=C(C)C1Cc2c(C)nn(-c3ccccn3)c2C1 (stereo unspecified),2.3%
15,COc1ccc(/C=N/N2CCOCC2)cc1COc1ccc(Cl)cc1,51.8% (active)
16,O=C(N/N=C/c1ccncc1)c1cc2ccccc2o1,47.5%
17,CN(C)c1ccc(NC(=O)COC(=O)c2cc(Cl)ccc2[N+](=O)[O-])cc1,62.9% (active)
18,C=C(C)C(=O)Nc1cccc(C(C)=O)c1,10.3%
19,Cc1cs/c(=N\N=C\c2ccccc2)n1Cc1ccco1,32.1%
20,CCOC(=O)c1c(C)[nH]c(N=Nc2cccc(C)c2)c1C,46.4%
21,O=C(CON=C1c2ccccc2-c2ccccc21)NC12CC3CC(CC(C3)C1)C2,30.6%
22,COc1cc(OC)c(-c2nnc(-c3ccc(OC)c(OC)c3OC)o2)cc1OC,31.9%
23,CCn1c(N2CCN(C(=O)C34CC5CC(CC(C5)C3)C4)CC2)nc2ccccc21,44.6%
24,O=C(C[n+]1ccc(C(=O)N/N=C/c2ccc(OCc3ccccc3)cc2)cc1)c1ccccc1,58.6% (active)
25,O=c1[nH][nH]c(-c2ccccc2O)c1C(C[N+](=O)[O-])c1ccc(Cl)cc1Cl (stereo unspecified),37.8%
26,COc1ccc(C)cc1NC(=O)c1ccc(CN2CCN(c3ccccc3)CC2)cc1,47.2%

row,SMILES,inhibition
1,CC(C)(C)c1ccc(/C=C/C(=O)c2ccc(NC3=NCCCS3)cc2)cc1,43.9%
2,Cc1cc(Cl)c(OCCCN2CCCCC2)c(Br)c1,33.4%
3,C=CCNCCOc1ccc(C(C)(C)c2ccccc2)cc1,60.4% (active)
4,O=C(Nc1cccnc1)Nc1ccc2c(c1)OCO2,32.1%
5,COc1ccc(-c2noc(CCC(=O)N3CCC(C)CC3)n2)cc1,48%
6,Cc1cccc(C(=O)NNC(=O)CN2C(=O)c3ccccc3C2=O)c1,24.9%
7,COc1cc(C2Nc3ccccc3C(=O)N2c2ccccc2)ccc1O (stereo unspecified),27.3%
8,CCOC(=O)c1c(C)[nH]c(C)c1C(=O)COC(=O)c1cc2ccccc2cc1O,37.1%
9,Cc1ccc(S(=O)(=O)c2nc(C)oc2NCc2ccccc2)cc1,35%
10,Cc1c(C(=O)NCC2COc3ccccc3O2)oc2ccc(S(=O)(=O)N3CC(C)CC(C)C3)cc12 (stereo unspecified),21.3%
11,Nc1nc2ccc(Oc3ccccc3)cc2s1,88.2% (active)
12,COc1cc(C(=O)CCN2CCC(c3ccccc3)C2)cc(OC)c1OC (stereo unspecified),41%
13,CCc1oc2ccccc2c1C(=O)CCN1CCCCC1,37.6%
14,CCOC(=O)c1c(O)c2cc(Cl)ccc2n(CC)c1=O,40.1%
15,N/C(Cc1ccc(Cl)cc1Cl)=N\OC(=O)c1cccs1,51.2% (active)
16,Cc1cccc(OCCCSc2nc3ccc(C)cc3[nH]2)c1,56.4% (active)
17,CC(=O)c1ccc(S(=O)(=O)N2CCCC2)cc1,23.6%
18,COC(=O)C(Cc1ccccc1)NC(=O)COc1ccc(C(C)(C)C)cc1 (stereo unspecified),36.6%
19,CCc1cccc(CC)c1NC(=S)NCCc1c(C)[nH]c2ccccc12,37.9%
20,Cc1ccc2nc(Cl)c(C3CC(c4cccs4)=NN3C(=O)CCCC(=O)O)cc2c1 (stereo unspecified),33.7%
21,O=C(NC1CCCC1)C(c1ccccn1)N(C(=O)c1csnn1)C1CC1 (stereo unspecified),18.6%
22,COc1cc(C)ccc1OCCOCCOc1ccc([N+](=O)[O-])cc1,53.3% (active)
23,COc1ccc(CCn2c(C(C)C)nc3c(c(=O)c4ccccc4n3C)c2=O)cc1,25.9%
24,O=C1CC(Sc2nnnn2-c2ccccc2)C(=O)N1c1cccc(Cl)c1 (stereo unspecified),59.5% (active)
25,CCCCCCOc1ccc(N2C(=O)CC(N3CCC(C(=O)OCC)CC3)C2=O)cc1 (stereo unspecified),21.6%
26,O=C(/C=C/c1ccc(F)cc1)NCCc1ccc2c(c1)OCCO2,49.3%

row,SMILES,inhibition
1,COc1ccc(C(=O)O/N=C(\N)Cc2ccc(Cl)cc2Cl)cc1OC,40.5%
2,CCCn1c(-c2cccnc2Cl)nc2cc(Cl)c(Cl)cc21,41.4%
3,CCc1ccc(OCCNC(=O)OCc2ccccc2)cc1,48.8%
4,CC(C)N(C)CCOC(=O)c1ccccc1Br,30.6%
5,Cc1sc(-c2ccncc2)nc1OC(=O)c1ccccc1,47.5%
6,CCCc1cc(C(=O)O)c2ccccc2n1,27.6%
7,CC1CCCCC1NC(=O)/C(C#N)=C/c1ccccc1F (stereo unspecified),39.8%
8,Cc1nc(N)sc1N=Nc1ccc(Br)cc1,50.6% (active)
9,CCN(CC)CCN1C(=O)c2ccccc2NC1c1ccc(N(C)C)cc1 (stereo unspecified),25.7%
10,COc1ccc(C(=O)NC(=S)Nc2ccccc2N2CCCCC2)cc1[N+](=O)[O-],51.9% (active)
11,CCn1c2ccccc2c2cc(NC(=O)c3ccc(C)c([N+](=O)[O-])c3)ccc21,42.1%
12,CC1CCN(CCOc2cccc(Br)c2)CC1,36%
13,Nc1nc(-c2ccco2)nn1S(=O)(=O)c1ccccc1,23.4%
14,Cn1nc(-c2ccc(Cl)cc2)nc2c(=O)n(C)c(=O)nc1-2,97.7% (active)
15,Cn1cc(S(=O)(=O)N2CCN(c3cccc(C(F)(F)F)c3)CC2)c(=O)n(C)c1=O,7.85%
16,O=C(COc1ccc(Cl)cc1)Nc1ccc2c(c1)CCC2,39.6%
17,CN1c2ccccc2-c2nc3ccccc3n2C1c1cccs1 (stereo unspecified),26.3%
18,C=CCn1c(CNC(=O)c2cccs2)nnc1SCC(=O)Nc1ccc(C(=O)O)cc1,24.2%
19,COc1ccccc1NC(=O)c1ccc(C)s1,38.7%
20,CCCCNC(=O)Nc1nnc(-c2ccc(Cl)cc2)o1,44.9%
21,Nc1ccc(Oc2cccc(Oc3ccc(N)cc3)c2)cc1,50.5% (active)
22,COc1ccc2c(c1)CC/C(=C/c1ccco1)C2=O,71.4% (active)
23,COC(=O)c1ccc(NC(=O)CN2C(=O)CNC2=O)cc1,32.5%
24,Cc1nc(NC(=O)CCc2ccccc2)ccc1Br,64% (active)
25,Cc1sc2ncnc(N/N=C/c3ccccc3O)c2c1C,40.2%
26,COc1ccccc1N1CCN(C(=O)CSc2ncnc3scc(-c4ccccc4)c23)CC1,47.8%

row,SMILES,inhibition
1,N#CC(C#N)=C(Nc1ccc(F)cc1)SCc1cccc(Br)c1,50.1% (active)
2,COc1ccccc1OCC(=O)NCCSCc1ccc(Cl)cc1,56.6% (active)
3,COc1cccc(/C=N/NC(=O)CNC(=O)C2COc3ccccc3O2)c1O (stereo unspecified),41%
4,COc1cc(/C=C2\SC(=Nc3ccc(F)cc3)N(c3ccc(F)cc3)C2=O)ccc1OCC(=O)O,26.6%
5,CN(C)c1ccc(N=C/C=C2/N(C)c3ccccc3C2(C)C)cc1,47.2%
6,CC(C)NCCOCCOc1ccc(Cl)cc1Br,35.1%
7,CC12CCC(C(=O)O)(C/C1=N\O)C2(C)C (stereo unspecified),15%
8,CC1CCC2C(=O)N(c3ccc(C(=O)Oc4cccc5cccnc45)cc3)C(=O)C2C1 (stereo unspecified),31.1%
9,COc1cc(/C=C(\NC(C)=O)C(=O)Nc2cccc(O)c2)ccc1OC(C)=O,28.1%
10,Cc1cc(C)cc(Cn2ncc(Cl)c(Cl)c2=O)c1,60.6% (active)
11,CCOC(=O)c1c(NC2OC(=O)c3c2ccc(OC)c3OC)sc(C(=O)OC(C)(C)C)c1C (stereo unspecified),57.5% (active)
12,CCc1cc(OCCCCNCc2ccccc2)ccc1Cl,43.2%
13,O=C(/C=C/c1ccc2c(c1)OCCCO2)c1ccccc1O,61.6% (active)
14,COc1ccccc1OCC(=O)NCCSCc1cccc(Cl)c1,59.4% (active)
15,Cc1c(N)c(C(C)(C)C)cc(C(C)(C)C)c1[N+](=O)[O-],29.1%
16,COc1ccc(C(CCNCc2ccccc2F)c2ccc(F)cc2)cc1 (stereo unspecified),48.2%
17,CCc1ccc(C(=O)NCc2ccc(Cl)cc2Cl)cc1,57.4% (active)
18,C#CCOc1c(Br)cc(/C=N/O)cc1OCC,-19.1%
19,CCc1cccc2c(C(=O)COC(=O)c3ccc([N+](=O)[O-])s3)c[nH]c12,91.5% (active)
20,COc1ccccc1OCCN1CSC(=S)N(C)C1,47%
21,CCCNC(=O)c1nnsc1S(=O)(=O)c1ccc(Cl)cc1,95% (active)
22,CCOC(=O)C1CCCN(C2CC(=O)N(c3cccc(C(F)(F)F)c3)C2=O)C1 (stereo unspecified),32.6%
23,Cn1c(=O)n(CCCOc2ccc(Cl)cc2)c2ccccc21,45.5%

# From PubChem BioAssay AID488841 (Sanford-Burnham Center for Chemical Genomics, 2010)
